Measured values reported in PubChem BioAssay (EPA / NIEHS).
Values joined by “and” are separate entries in the source; they are usually repeats but may differ in a detail not shown here. Identical values can stand only once. Active and inactive are the calls of the source. Rule for the calls: active = hit-call score of the fitted dose curve at least 0.9, where 1 is the maximum; inactive = score below 0.9.

read-out: Plasminogen activator inhibitor-1 (PAI1), SERPINE1 (gene 5054); assay: BSK_BE3C_PAI1: BioMAP Diversity Plus: BE3C Assay for Plasminogen activator inhibitor-1 (PAI1) Biomarker Activity (AID 2283037); settings: primary human bronchial epithelial cells; actives raise or lower the signal
Description: BSK_BE3C is a cell-based, multiplexed-readout assay that uses bronchial epithelial cell, a human lung primary cell, with measurements taken at 24 hours after chemical dosing in a 96-well plate.BSK_BE3C_PAI1 is an assay component measured in the BSK_BE3C assay. It measures PAI-1 antibody related to regulation of gene expression using ELISA technology.Data from the assay component BSK_BE3C_PAI1 was analyzed into 1 assay endpoint. This assay endpoint, BSK_BE3C_PAI1, was analyzed with bidirectional fitting relative to DMSO as the negative control and baseline of activity. Using a type of binding reporter, gain or loss-of-signal activity can be used to understand changes in the signaling as they relate to the gene SERPINE1. Furthermore, this assay endpoint can be referred to as a primary readout, because this assay has produced multiple assay endpoints where this one serves a signaling function. To generalize the intended target to other relatable targets, this assay endpoint is annotated to the cytokine intended target family, where the subfamily is plasmogen activator inhibitor.
The levels of cell surface (or secreted, indicated by the prefix "s") biomarker endpoints were measured by ELISA. Overt cytotoxicity to cells in confluent adherent cultures (all systems other than the BT system) was assessed by measuring total protein levels using sulforhodamine B (SRB) staining in parallel cultures at the time of biomarker measurements, indicated as SRB endpoints. For proliferation assays for adherent cell types, individual cell types are cultured at sub-confluence and relative cell numbers quantified by SRB staining at time points optimized for each system (48 h: 3C and CASM3C systems; 72 h: BT and HDF3CGF systems; 96 h: SAg system). SRB was performed by staining cells with 0.1% SRB after fixation with 10% TCA and reading wells at 560 nm.Viability and proliferation of PBMC (T cells) was quantified by Alamar Blue reduction for the SAg and BT systems. For PBMC viability (referred to as PBMC Cytotoxicity within the assay endpoint names), cells were plated (75,000/well in a 96-well plate) and then chemical samples added for 1 h before addition of activators, SEB and TSST-1 (20 ng/mL final concentration each). Cells were incubated for 90 h. Then, Alamar Blue (20 uL/well) (Invitrogen, Cat DAL1100) was added for 6 h, and the plates were read with a fluorescence microplate reader at 546/580 nm (excitation/emission). For PBMC proliferation, cells were plated and activated as above but incubated for only 16 h prior to addition of Alamar Blue. Plates were read after 6 h.

SMILES | outcome | AC50
C[C@]12CCC(=O)C=C1CC[C@@H]1[C@@H]2CC[C@]2(C)C(=O)CC[C@@H]12 | inactive | –
Cc1cc(-c2ccc(N)c(C)c2)ccc1N | inactive | –
CCCCCCOC(=O)c1ccccc1C(=O)OCCCCCC | inactive | –
ClC1=C(Cl)[C@]2(Cl)[C@@H]3[C@H]4C[C@H]([C@@H]5O[C@H]45)[C@@H]3[C@@]1(Cl)C2(Cl)Cl | inactive | –
Oc1ccc(Cl)cc1Cl | inactive | –
Clc1ccc(C(c2ccccc2Cl)C(Cl)(Cl)Cl)cc1 (stereo not given) | inactive | –
CCCCCCCCCC[N+](C)(C)CCCCCCCCCC | – | 3.71 µM (active)
Cc1cccc([N+](=O)[O-])c1 | inactive | –
Oc1c(Cl)c(Cl)c(Cl)c(Cl)c1Cl | – | 1.18 µM (active) and 10.5 µM (active)
Cc1ccccc1[N+](=O)[O-] | inactive | –
CCCCCCCCOC(=O)c1ccccc1C(=O)OCCCCCCCC | inactive | –
CCOC(=O)C(O)(c1ccc(Cl)cc1)c1ccc(Cl)cc1 | – | 14.7 µM (active)
C=CC(=O)NCNC(=O)C=C | inactive | –
Sc1ccccc1 | inactive | –
CCSC(=O)N(CC)C1CCCCC1 | inactive | –
ClC1=C(Cl)[C@]2(Cl)[C@@H]3[C@@H]4C[C@@H]([C@H]5O[C@@H]45)[C@@H]3[C@@]1(Cl)C2(Cl)Cl | inactive | –
CCC(C)(CC)c1cc(NC(=O)c2c(OC)cccc2OC)on1 | inactive | –
CCC(C)(c1ccc(O)cc1)c1ccc(O)cc1 | inactive | –
O=S(=O)(O)C(F)(F)C(F)(F)C(F)(F)C(F)(F)F | inactive | –
NS(=O)(=O)C(F)(F)C(F)(F)C(F)(F)C(F)(F)C(F)(F)C(F)(F)C(F)(F)C(F)(F)F | – | 10.4 µM (active) and 17.1 µM (active) and 15.5 µM (active)

SMILES | outcome | AC50
Cc1cc2c3c(c1)C(c1ccccc1)=N[C@@H](NC(=O)c1ccncc1)C(=O)N3CC2 | inactive | –
N#Cc1ccc(N(CC(N)=O)CC(F)(F)F)cc1C(F)(F)F | inactive | –
O=C(O)C(F)(F)C(F)(F)C(F)(F)C(F)(F)C(F)(F)F | inactive | –
O=C(O)C(F)(F)C(F)(F)C(F)(F)C(F)(F)C(F)(F)C(F)(F)C(F)(F)C(F)(F)F | – | 32.3 µM (active) and 23.3 µM (active) and 40.2 µM (active)
C1CC2OC2CC1C1CO1 (stereo not given) | inactive | –
CCNc1nc(NC(C)C)nc(SC)n1 | inactive | –
O=C(NC(=O)c1c(F)cccc1F)Nc1cc(Cl)c(OC(F)(F)C(F)F)c(Cl)c1 | inactive | –
Cc1ccccc1O | inactive | –
C[C@]12CCC(=O)C=C1CC[C@@H]1[C@@H]2CC[C@@]2(C)[C@H]1CC[C@]2(C)O | inactive | –
CC(c1ccc(O)cc1)(c1ccc(O)cc1)c1ccc(O)cc1 | – | 3.29 µM (active)
C=CC(N)=O | inactive | –
c1cc2ccc3cccc4ccc(c1)c2c34 | inactive | –
COS(=O)(=O)OC | inactive | –
Clc1ccc(C(Cl)(Cl)Cl)cc1 | inactive | –
CCCN(CCC)N=O | inactive | –
Clc1ccc(Cl)cc1 | inactive | –
CC(C)(O)C(=O)Nc1ccc([N+](=O)[O-])c(C(F)(F)F)c1 | inactive | –
ClC1=C(Cl)[C@]2(Cl)[C@@H]3[C@@H](Cl)[C@H]4O[C@H]4[C@@H]3C1(Cl)C2(Cl)Cl | inactive | –
CN(C)CCO | inactive | –
CCCCCCCCCc1ccc(O)cc1 | – | 15.7 µM (active)
